Measured values reported in PubChem BioAssay (Tox21).
Values joined by “and” are separate entries in the source; they are usually repeats but may differ in a detail not shown here. Equal entries are not always repeated. Inconclusive results are not listed. Active and inactive are the calls of the source. Unless noted, the call rests on the fitted dose curve; in most records, active means well fitted curve in the direction sought with a large enough effect in the repeat runs; inconclusive means weak or mixed curves; inactive means no such curve, though single readings can be large; an effect the other way counts as inactive or inconclusive.

Tests used:
[1] = target: Progesterone receptor (Homo sapiens) (UniProt P06401); experiment: qHTS assay to identify small molecule agonists of the progesterone receptor (PR) signaling pathway (AID 1346784; calls by dose curve; further: on the % scale 0 is the no-effect control and ±100 the full control effect; nearly all actives have a fitted effect of over 30% in size)
How it was run: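 Compounds were tested for PR agonism in HEK 293T cells bearing a beta-lactamase gene under UAS control. Treatment lasted 16 hr at 37C; signal came from fluorescence of a FRET substrate.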

[2] = qHTS assay to identify small molecule antagonists of the progesterone receptor (PR) signaling pathway - cell viability counter screen (AID 1346798); further: nearly all actives have a fitted effect of over 50% in size; further: potency means the concentration at half of the fitted maximal effect
How it was run: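 Following a 4 hr attachment, PR-UAS-bla HEK293T cells in charcoal-stripped FBS medium were exposed to compounds with R5020 for 16 hr; CellTiter-Glo was added and luminescence read after 30 min at room temperature.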

[3] = qHTS assay to identify small molecule agonists of the progesterone receptor (PR) signaling pathway - cell viability counter screen (AID 1346799; calls by dose curve; further: nearly all actives have a fitted effect of over 45% in size; further: potency means the concentration at half of the fitted maximal effect)
How it was run: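 Here, 3,000 PR-UAS-bla HEK293T cells per well were treated with compounds for 16 hr after a 6 hr preincubation at 37C and 5% CO2; cell viability is the CellTiter-Glo luminescence signal.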

[4] = qHTS assay to identify small molecule antagonists of the TGF-beta/Smad signaling pathway - cell viability counter screen (AID 1346824); further: nearly all actives have a fitted effect of over 50% in size; further: potency means the concentration at half of the fitted maximal effect
How it was run: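 SBE-bla HEK 293T cells, incubated overnight, then compound plus 0.25 ng/mL TGF-beta1 (stock added) for 5 hr at 37 C. Viability was read in the same wells by CellTiter-Glo luminescence after 30 min at room temperature.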

[5] = qHTS assay to identify small molecule agonists of the TGF-beta/Smad signaling pathway - cell viability counter screen (AID 1346829); further: nearly all actives have a fitted effect of over 45% in size; further: potency means the concentration at half of the fitted maximal effect
How it was run: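 In parallel with the Smad reporter read, viability of HEK 293T cells stably carrying SBE-bla is quantified by ATP luminescence following 5 hr compound treatment.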

[6] = target: Thyrotropin-releasing hormone receptor (Homo sapiens) (UniProt P34981); experiment: qHTS assay to identify small molecule antagonists of the thyrotropin-releasing hormone receptor (TRHR) signaling pathway (AID 1346877; active means well fitted inhibition curve with a large enough effect in the repeat runs, not every such curve was filed as active; further: series mostly up to about 51 µM; on the % scale 0 is the no-effect control and ±100 the full control effect)
How it was run: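 TRHR-expressing HEK293 cells loaded with calcium dye for 2 h at 37 C; compounds pre-incubated 5 min at room temperature before TRH challenge at 1 nM final. Intracellular calcium fluorescence read kinetically for 3 min; 15 concentrations in triplicate.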

[7] = target: Thyrotropin-releasing hormone receptor (Homo sapiens) (UniProt P34981); experiment: qHTS assay to identify small molecule agonists of the thyrotropin-releasing hormone receptor (TRHR) signaling pathway (AID 1346891; calls by dose curve; further: series mostly up to about 58 µM; on the % scale 0 is the no-effect control and ±100 the full control effect)
How it was run: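 Screening of agonists relied on calcium signalling in HEK293 cells expressing human TRHR: dye loading 2 h at 37 °C preceded compound addition and a 3-min fluorescence time course.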

[8] = Human pregnane X receptor (PXR) small molecule agonists, qHTS cell viability counter screen (AID 1346977); further: nearly all actives have a fitted effect of over 50% in size; further: potency means the concentration at half of the fitted maximal effect
How it was run: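 Tox21 qHTS format; PXR-Luc HepG2, 2,000/well, charcoal-stripped FBS 5%. Cpd exposure 24hr. Read: CellTiter-Fluor fluorescence, multiplexed with luciferase.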

[9] = Caspase-3/7 induction in HepG2 cells by small molecules, qHTS assay (AID 1346978); further: nearly all actives have a fitted effect of over 15% in size; further: potency means the concentration at half of the fitted maximal effect
How it was run: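 Wild-type HepG2 cells, 2,000/well, settled 5 hr at 37 C and 5% CO2, then compound-treated for 17 hr; caspase-3/7 activity read by luminescent Caspase-Glo 3/7 after 30 min at room temperature.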

[10] = Caspase-3/7 induction in CHO-K1 cells by small molecules, qHTS cell viability counter screen (AID 1346979); further: nearly all actives have a fitted effect of over 35% in size; further: potency means the concentration at half of the fitted maximal effect
How it was run: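 CellTiter-Fluor viability check, qHTS format: wild-type CHO-K1, 16hr compound treatment, 1hr reagent incubation, fluorescence read.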

[11] = Caspase-3/7 induction in CHO-K1 cells by small molecules, qHTS assay (AID 1346980); further: on the % scale 0 is the no-effect control and ±100 the full control effect; nearly all actives have a fitted effect of over 15% in size
How it was run: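 Wild-type CHO-K1 cells exposed to compounds for 17hr at 37 C, 5% CO2. Caspase-3/7 activity then measured by Caspase-Glo 3/7 luminescence after 30min at room temperature.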

[12] = Caspase-3/7 induction in HepG2 cells by small molecules, qHTS cell viability counter screen (AID 1346981); further: nearly all actives have a fitted effect of over 30% in size; further: potency means the concentration at half of the fitted maximal effect
How it was run: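 Wild-type HepG2 cells, 2,000/well, settled 5 hr at 37 C, 5% CO2 before compound addition. Viability read by CellTiter-Fluor fluorescence, reagent added after 16 hr compound exposure, then 1 hr at 37C, in the same wells as the caspase read.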

[13] = target: Progesterone receptor (Homo sapiens) (UniProt P06401); experiment: qHTS assay to identify small molecule antagonists of the progesterone receptor (PR) signaling pathway (AID 1346795; active means well fitted inhibition curve with a large enough effect in the signal ratio in the repeat runs, not every such curve was filed as active; the % refers to the signal ratio; further: potency means the concentration at half of the fitted maximal effect)
How it was run: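 In HEK293T cells bearing the PR-UAS-bla reporter, compound effects on promegestone-driven (1 nM) beta-lactamase expression are assessed after 16 hr using a fluorescent FRET substrate incubated 2 hr at room temperature.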

[14] = qHTS assay to identify small molecule agonists of the TGF-beta/Smad signaling pathway (AID 1346859; active means well fitted activation curve with a large enough effect in the signal ratio in the repeat runs, not every such curve was filed as active; the % refers to the signal ratio; further: series mostly up to about 77 µM; on the % scale 0 is the no-effect control and ±100 the full control effect)
How it was run: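 Each well held 4,000 SBE-bla HEK 293T cells incubated overnight before compound addition; 5 hr later the cleavable FRET substrate went on for 2 hr at room temperature, and fluorescence was read at two emissions.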

[15] = target: Nuclear receptor subfamily 1 group I member 2 (Homo sapiens) (UniProt O75469); experiment: Human pregnane X receptor (PXR) small molecule agonists, qHTS assay (AID 1346982); further: nearly all actives have a fitted effect of over 35% in size; further: potency means the concentration at half of the fitted maximal effect; on activation: on the % scale 0 is the no-effect control and ±100 the full control effect
How it was run: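 PXR-Luc HepG2 reporter cells (CYP3A4-driven luciferase) in 5% charcoal-stripped FBS medium, plated 5 h before compound addition, then treated 24 h at 37C. Luciferase read by ONE-Glo luminescence after 30 min at room temperature.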

[16] = target: Nuclear receptor subfamily 1 group I member 2 (Rattus norvegicus) (UniProt Q9R1A7); experiment: Rat pregnane X receptor (rPXR) activation by small molecules, qHTS assay (AID 1346983); settings: rPXR luciferase reporter cells, One-Glo luminescence, 24 h; active compounds read high; further: on the % scale 0 is the no-effect control and ±100 the full control effect; nearly all actives have a fitted effect of over 20% in size
How it was run: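 Cell-based rPXR activation assay: rPXR cells, 2,000 per well, rested 5hr at 37 C, then exposed to compounds in DMSO for 24 hr at 37 C. Luciferase activity read by One-Glo luminescence after 30 min at room temperature.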

[17] = target: Nuclear receptor subfamily 1 group I member 2 (Homo sapiens) (UniProt O75469); experiment: CYP3A4 induction through human pregnane X receptor (PXR) by small molecules, qHTS assay (AID 1346984); further: on the % scale 0 is the no-effect control and ±100 the full control effect; nearly all actives have a fitted effect of over 40% in size
How it was run: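 DPX-2 HepG2 cells carrying a PXR response element and CYP3A4-promoter luciferase construct, treated with compounds 24 hr at 37C. Then P450-Glo CYP3A4 Luciferin-IPA substrate (3uM final) for 3 hr at 37C, One-Glo added, luminescence read.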

[18] = target: Nuclear receptor subfamily 1 group I member 2 (Homo sapiens) (UniProt O75469); experiment: Human pregnane X receptor (PXR) activation by small molecules, qHTS assay (AID 1346985); further: nearly all actives have a fitted effect of over 40% in size; further: potency means the concentration at half of the fitted maximal effect
How it was run: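 DPX-2 cells (HepG2 co-transfected with a PXR response element and a CYP3A4-promoter luciferase construct) were seeded at 2,000 per well, rested 5 hr at 37C, then exposed to DMSO-dissolved compounds for 24 hr. Activation was read as luciferase luminescence.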

[19] = target: Cytochrome P450 2D6 (Homo sapiens) (UniProt P10635); experiment: Cytochrome P450 Family 2 Subfamily D Member 6 (CYP2D6) small molecule antagonists: luciferase reporter qHTS assay (AID 1671196); further: nearly all actives have a fitted effect of over 50% in size; further: potency means the concentration at half of the fitted maximal effect
How it was run: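 Cell-free P450-Glo system: CYP2D6 with proluciferin substrate was pre-incubated with compound for 10 min, then reacted with NADPH regeneration for 1 h at room temperature. Luciferin product was detected after 20 min, and data were reported as relative luminescence units.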

[20] = target: Cytochrome P450 2C19 (Homo sapiens) (UniProt P33261); experiment: Cytochrome P450 Family 2 Subfamily C Member 19 (CYP2C19) small molecule antagonists: luciferase reporter qHTS assay (AID 1671197); further: potency means the concentration at half of the fitted maximal effect; nearly all actives have a fitted effect of over 65% in size
How it was run: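 Compounds were tested on CYP2C19 activity via proluciferin conversion to luciferin. The 37C, 1 h reaction followed NADPH addition; detection reagent stopped it.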

Sequence of Thyrotropin-releasing hormone receptor (Homo sapiens) (P34981 whole entry, looked up): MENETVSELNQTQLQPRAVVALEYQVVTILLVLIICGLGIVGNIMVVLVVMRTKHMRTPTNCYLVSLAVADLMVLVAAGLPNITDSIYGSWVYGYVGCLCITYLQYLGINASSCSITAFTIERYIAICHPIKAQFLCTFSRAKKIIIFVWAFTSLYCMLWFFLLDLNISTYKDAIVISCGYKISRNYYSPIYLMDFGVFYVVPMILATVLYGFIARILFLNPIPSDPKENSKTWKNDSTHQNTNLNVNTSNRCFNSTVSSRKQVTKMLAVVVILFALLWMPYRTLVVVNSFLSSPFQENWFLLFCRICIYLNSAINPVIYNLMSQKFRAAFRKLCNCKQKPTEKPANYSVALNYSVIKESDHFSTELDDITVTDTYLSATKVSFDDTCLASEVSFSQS
Sequence of Nuclear receptor subfamily 1 group I member 2 (Rattus norvegicus) (Q9R1A7 whole entry, looked up): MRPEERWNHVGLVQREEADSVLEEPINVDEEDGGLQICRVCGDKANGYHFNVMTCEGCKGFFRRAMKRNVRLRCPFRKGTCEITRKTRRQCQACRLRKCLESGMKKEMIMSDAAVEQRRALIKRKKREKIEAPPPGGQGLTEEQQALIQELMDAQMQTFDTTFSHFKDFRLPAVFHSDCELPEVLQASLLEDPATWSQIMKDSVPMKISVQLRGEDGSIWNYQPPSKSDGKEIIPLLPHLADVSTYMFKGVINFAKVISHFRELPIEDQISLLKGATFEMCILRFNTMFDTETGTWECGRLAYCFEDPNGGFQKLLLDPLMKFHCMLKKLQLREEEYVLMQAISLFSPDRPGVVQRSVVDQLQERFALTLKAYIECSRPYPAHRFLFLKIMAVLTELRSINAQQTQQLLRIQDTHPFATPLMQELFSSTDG
Sequence of Progesterone receptor (Homo sapiens) (P06401 whole entry, looked up): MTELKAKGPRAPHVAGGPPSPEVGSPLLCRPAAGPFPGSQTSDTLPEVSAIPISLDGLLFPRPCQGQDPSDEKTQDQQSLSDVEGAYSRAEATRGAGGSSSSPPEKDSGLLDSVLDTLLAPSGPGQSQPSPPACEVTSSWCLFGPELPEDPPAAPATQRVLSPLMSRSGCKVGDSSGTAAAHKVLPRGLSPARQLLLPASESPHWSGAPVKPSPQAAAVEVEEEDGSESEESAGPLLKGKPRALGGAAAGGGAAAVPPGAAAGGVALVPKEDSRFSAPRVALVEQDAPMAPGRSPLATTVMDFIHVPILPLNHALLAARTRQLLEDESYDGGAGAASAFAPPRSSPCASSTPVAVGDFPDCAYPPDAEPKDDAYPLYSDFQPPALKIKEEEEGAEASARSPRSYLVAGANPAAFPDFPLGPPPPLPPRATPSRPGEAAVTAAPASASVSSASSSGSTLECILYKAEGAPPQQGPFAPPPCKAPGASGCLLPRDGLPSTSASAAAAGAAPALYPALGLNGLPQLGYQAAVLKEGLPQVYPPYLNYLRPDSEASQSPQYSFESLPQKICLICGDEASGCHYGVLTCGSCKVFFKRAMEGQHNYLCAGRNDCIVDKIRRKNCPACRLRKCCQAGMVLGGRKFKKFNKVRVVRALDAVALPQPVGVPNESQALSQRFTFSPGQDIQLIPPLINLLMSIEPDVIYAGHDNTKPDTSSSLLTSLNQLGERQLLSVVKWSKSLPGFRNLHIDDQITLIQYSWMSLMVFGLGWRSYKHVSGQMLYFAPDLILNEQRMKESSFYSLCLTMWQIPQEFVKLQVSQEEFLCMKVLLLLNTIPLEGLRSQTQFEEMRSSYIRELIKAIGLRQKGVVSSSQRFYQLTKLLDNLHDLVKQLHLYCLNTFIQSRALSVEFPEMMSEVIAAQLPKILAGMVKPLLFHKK
Sequence of Nuclear receptor subfamily 1 group I member 2 (Homo sapiens) (O75469 whole entry, looked up): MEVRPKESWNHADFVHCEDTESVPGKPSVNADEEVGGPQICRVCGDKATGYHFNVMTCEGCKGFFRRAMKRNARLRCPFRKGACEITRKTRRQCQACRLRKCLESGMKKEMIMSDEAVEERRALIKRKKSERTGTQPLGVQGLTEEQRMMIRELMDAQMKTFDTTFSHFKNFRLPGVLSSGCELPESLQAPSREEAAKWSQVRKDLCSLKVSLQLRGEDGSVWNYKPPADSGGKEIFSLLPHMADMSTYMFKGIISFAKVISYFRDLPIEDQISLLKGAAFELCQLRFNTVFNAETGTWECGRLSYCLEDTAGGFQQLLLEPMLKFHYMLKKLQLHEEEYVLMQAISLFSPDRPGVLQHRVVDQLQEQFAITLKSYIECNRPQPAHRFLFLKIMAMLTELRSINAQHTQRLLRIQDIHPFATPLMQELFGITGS
Sequence of Cytochrome P450 2D6 (Homo sapiens) (P10635 whole entry, looked up): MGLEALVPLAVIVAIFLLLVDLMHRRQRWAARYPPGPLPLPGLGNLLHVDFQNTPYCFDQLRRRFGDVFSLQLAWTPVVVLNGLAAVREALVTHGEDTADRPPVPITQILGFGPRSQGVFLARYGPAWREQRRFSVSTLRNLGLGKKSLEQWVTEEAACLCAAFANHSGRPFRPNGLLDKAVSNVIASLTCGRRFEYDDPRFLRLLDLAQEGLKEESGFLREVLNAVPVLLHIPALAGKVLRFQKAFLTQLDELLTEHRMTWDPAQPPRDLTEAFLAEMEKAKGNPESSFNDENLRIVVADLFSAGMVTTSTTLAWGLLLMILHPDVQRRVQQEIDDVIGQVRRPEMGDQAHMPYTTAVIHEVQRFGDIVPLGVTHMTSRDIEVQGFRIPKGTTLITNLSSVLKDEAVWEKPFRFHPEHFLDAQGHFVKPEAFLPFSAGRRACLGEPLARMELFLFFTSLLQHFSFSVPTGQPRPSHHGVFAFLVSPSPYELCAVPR
Sequence of Cytochrome P450 2C19 (Homo sapiens) (P33261 whole entry, looked up): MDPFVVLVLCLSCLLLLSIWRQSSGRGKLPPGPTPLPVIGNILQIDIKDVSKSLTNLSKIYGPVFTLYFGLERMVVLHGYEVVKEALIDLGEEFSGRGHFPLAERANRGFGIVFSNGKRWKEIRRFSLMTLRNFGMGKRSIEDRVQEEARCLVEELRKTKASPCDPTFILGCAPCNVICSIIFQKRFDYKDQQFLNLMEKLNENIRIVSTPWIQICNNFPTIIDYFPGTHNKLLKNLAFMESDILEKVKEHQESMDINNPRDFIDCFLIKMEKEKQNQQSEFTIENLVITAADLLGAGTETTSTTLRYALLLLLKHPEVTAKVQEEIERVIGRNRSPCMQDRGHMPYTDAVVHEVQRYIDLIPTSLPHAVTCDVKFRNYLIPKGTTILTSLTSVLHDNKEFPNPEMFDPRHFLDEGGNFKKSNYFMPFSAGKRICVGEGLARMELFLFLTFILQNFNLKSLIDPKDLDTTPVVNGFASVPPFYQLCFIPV

O=C1NC(=O)[C@@H]2CC=CC[C@H]12
inactive: Potency [1] | Potency [4] | Potency [5] | Potency [6] | outcome [7] | Potency [8] | Potency [9] | Potency [10] | Potency [11] | Potency [12]
active: Potency [2] 15.4 µM | Potency [3] 8.63 µM

Nc1ccc(C(=O)O)c(O)c1
inactive: Potency [1] | Potency [13] | Potency [3] | Potency [4] | Potency [5] | Potency [14] | Potency [6] | outcome [7] | Potency [8] | Potency [9] | Potency [10] | Potency [11] | Potency [12] | Potency [15] | max activation [16] -0.56% | Potency [17] | Potency [18] | Potency [19]

Cl[Si](Cl)(c1ccccc1)c1ccccc1
inactive: Potency [1] | Potency [2] | Potency [3] | Potency [4] | Potency [5] | Potency [14] | Potency [6] | outcome [7] | Potency [8] | Potency [9] | Potency [10] | Potency [11]
active: Potency [20] 20.5 µM

CN1CCCCC1CCN1c2ccccc2Sc2ccc(S(C)=O)cc21 (configuration not stated)
inactive: Potency [1] | Potency [13] | Potency [4] | Potency [5] | Potency [14] | Potency [6] | outcome [7] | Potency [9] | Potency [11] | max activation [16] -2.96% and -0.765% | Potency [17]
active: Potency [15] 4.73 µM | Potency [18] 15.8 µM | Potency [19] 87.1 nM

CC(=O)c1ccc(C(C)=O)cc1
active: Potency [20] 64.8 µM
inactive: Potency [1] | Potency [13] | Potency [3] | Potency [4] | Potency [5] | Potency [14] | Potency [6] | Potency [8] | Potency [9] | Potency [10] | Potency [11] | Potency [12] | Potency [15] | Potency [19]

CCCCCCCCCCCCCC[N+](C)(C)Cc1ccccc1
active: Potency [2] 55.3 µM and 5.96 µM | Potency [3] 27.7 µM and 6.68 µM and 12.6 mM | Potency [4] 49.7 µM | Potency [5] 49.7 µM and 19 µM | Potency [8] 55.3 µM | Potency [9] 62.1 µM | Potency [10] 43.9 µM and 33.5 µM and 17.8 mM | Potency [12] 69.6 µM | Potency [19] 908 nM and 1.1 µM | Potency [20] 64.3 µM and 20 mM
inactive: Potency [1] | Potency [14] | Potency [11] | Potency [15] | max activation [16] -5.38% | Potency [17] | Potency [18]

CN1CCN(Cc2cc(-c3ccc4[nH]c(=O)oc4c3)co2)[C@@H](c2ccc(F)cc2)C1
active: Potency [13] 46.7 µM | Potency [8] 46.7 µM | Potency [10] 58.8 µM | Potency [15] 10.5 µM | Potency [19] 34300 nM
inactive: Potency [1] | Potency [2] | Potency [4] | Potency [5] | Potency [14] | Potency [6] | Potency [9] | Potency [11]
